# Dicer inh: inhibitors of human Dicer processing of pre-microRNA; cat-ELCCA pre-miR-21 Dicer processing, chemiluminescence; stronger effect = higher value; 47,000 tested, 6% active; z-score at 25 µM; Q9UPY3; in the data active = z-score above about 3, passing the limit was not always enough;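 note: plate controls were vehicle for no effect and no enzyme for full effect; higher signal means more uncleaved substrate so more Dicer inhibition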
# Target sequence (Q9UPY3 whole entry, looked up): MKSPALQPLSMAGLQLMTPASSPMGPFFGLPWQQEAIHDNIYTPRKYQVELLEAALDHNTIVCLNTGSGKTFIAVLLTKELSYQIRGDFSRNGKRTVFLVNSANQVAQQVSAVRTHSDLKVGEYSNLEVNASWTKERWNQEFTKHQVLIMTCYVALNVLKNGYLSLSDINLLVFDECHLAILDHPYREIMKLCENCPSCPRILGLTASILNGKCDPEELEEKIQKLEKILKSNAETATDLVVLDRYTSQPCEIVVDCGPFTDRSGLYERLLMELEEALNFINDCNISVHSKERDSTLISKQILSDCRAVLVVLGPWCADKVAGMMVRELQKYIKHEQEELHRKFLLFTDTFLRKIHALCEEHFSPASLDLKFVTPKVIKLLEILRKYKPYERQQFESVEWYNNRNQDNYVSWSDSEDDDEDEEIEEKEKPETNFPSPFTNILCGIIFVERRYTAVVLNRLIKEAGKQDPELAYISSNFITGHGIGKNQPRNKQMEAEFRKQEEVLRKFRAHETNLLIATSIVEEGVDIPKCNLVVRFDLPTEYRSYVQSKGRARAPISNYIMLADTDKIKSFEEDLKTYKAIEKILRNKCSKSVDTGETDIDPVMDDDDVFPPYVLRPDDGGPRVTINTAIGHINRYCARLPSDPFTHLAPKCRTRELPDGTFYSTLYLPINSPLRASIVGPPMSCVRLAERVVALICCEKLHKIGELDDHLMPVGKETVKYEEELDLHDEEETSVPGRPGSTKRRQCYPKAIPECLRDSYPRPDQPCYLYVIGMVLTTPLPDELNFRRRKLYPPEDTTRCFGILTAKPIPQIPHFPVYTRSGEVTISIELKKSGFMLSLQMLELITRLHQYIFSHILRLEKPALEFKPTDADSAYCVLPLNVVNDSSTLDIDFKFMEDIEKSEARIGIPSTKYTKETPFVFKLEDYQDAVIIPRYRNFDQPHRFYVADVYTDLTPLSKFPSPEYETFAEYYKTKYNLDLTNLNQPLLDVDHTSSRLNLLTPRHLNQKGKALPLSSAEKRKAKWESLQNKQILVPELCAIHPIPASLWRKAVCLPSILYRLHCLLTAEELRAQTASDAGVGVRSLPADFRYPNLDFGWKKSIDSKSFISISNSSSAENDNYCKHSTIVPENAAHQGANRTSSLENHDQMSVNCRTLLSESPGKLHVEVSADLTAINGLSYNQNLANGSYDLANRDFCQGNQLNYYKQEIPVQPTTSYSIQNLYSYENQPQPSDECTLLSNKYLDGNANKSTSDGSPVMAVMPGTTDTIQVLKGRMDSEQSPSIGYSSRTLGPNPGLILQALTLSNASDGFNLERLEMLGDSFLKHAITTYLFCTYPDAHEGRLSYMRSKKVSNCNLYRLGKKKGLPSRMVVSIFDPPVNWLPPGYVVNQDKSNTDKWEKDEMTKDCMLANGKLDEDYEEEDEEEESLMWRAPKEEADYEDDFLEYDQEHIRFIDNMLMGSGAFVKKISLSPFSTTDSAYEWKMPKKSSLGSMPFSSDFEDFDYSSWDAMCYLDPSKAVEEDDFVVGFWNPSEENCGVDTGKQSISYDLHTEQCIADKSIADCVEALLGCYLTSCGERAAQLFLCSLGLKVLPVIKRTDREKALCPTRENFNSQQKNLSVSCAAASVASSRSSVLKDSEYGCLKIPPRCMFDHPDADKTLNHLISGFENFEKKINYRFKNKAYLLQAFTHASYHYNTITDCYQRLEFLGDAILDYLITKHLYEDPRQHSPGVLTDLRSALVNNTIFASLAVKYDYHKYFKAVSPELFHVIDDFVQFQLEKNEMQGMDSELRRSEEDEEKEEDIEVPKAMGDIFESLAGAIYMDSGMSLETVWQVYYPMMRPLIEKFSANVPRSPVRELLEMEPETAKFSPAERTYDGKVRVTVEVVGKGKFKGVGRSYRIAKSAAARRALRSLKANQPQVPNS
# * = called active by the depositor. Many of the other results were omitted from the sample, so hits are more common in it than they were.
SMILES,Dicer inh
CCOC(=O)C1=C(C)Nc2nc3ccccc3n2C1c1ccccc1C (stereo not given),0.04
O=C1C(=O)N2C(=C1C(=O)N1CCCCC1)c1ccccc1CC21CCCC1,-0.81
O=C(Cc1ccccc1)N(c1ccc2oc(=O)sc2c1)S(=O)(=O)c1cccs1,5.4*
O=C(O)/C=C/C(=O)Nc1ccc(C(=O)O)c(O)c1,4.7*
CC(C)(C)c1ccc(OS(=O)(=O)c2ccc(Oc3c(Cl)cccc3[N+](=O)[O-])cc2)cc1,-0.66
Cc1cc(C(=O)CC(Sc2ccccc2N)c2c(F)cccc2Cl)ccc1Cl (stereo not given),-2.6
Cc1ccc(Cc2cn3cc(-c4ccccc4)nc3s2)cc1,-0.16
CC(=O)OCCNc1cc(Cl)c2noc3c2c1C(=O)c1ccccc1-3,3.2*
Cc1ccc(C(=O)CSC2=NCCCCC2)cc1,-2.6
Cc1ccc(Cn2c(-c3nonc3N)nc3ccccc32)cc1,-0.74
CS(=O)c1ccc(Oc2ccc(C(F)(F)F)cc2[N+](=O)[O-])cc1 (stereo not given),0.25
CCCN(CCC)C(=O)Cn1cnc2c1c(=O)n(C)c(=O)n2C,2.2
Cn1c(=O)oc2cc(S(=O)(=O)Nc3ccc(O)cc3)ccc21,0.87
COCCN1C(=O)C(=O)/C(=C(\O)c2ccc(C)cc2)C12C(=O)N(C)c1ccccc12 (stereo not given),-0.78
COC(=O)n1c(=O)oc2cc(Cl)ccc21,1.4
CC(C)(C)OC(=O)NCCN=Cc1ccc(Cl)cc1Cl,-1.2
O=C(O)CSCC(=O)NC(c1ccccc1)c1ccccc1,-1.8
Cn1c2c(c(=O)n(C)c1=O)CN(CCCCN)CN2,-1.1
Cc1cc(C)n(-c2ccc(-n3cccc3/C=C(\C#N)S(C)(=O)=O)cc2)n1,0.25
COc1ccc(OC)c(-c2cc(-c3ccccc3)nc(-c3cccc([N+](=O)[O-])c3)c2)c1,-0.7
O=C(O)C1CCN(c2ccc(C(F)(F)F)cn2)CC1,0.48
Cc1c2c(=O)n(-c3nc4ccccc4s3)n(Cc3ccccc3)c2cc(=O)n1Cc1ccco1,-1.4
Cc1ccc(S(=O)(=O)NCCc2ccc(S(N)(=O)=O)cc2)cc1,0.1
O=C(NC(=O)c1ccc(C(F)(F)F)cc1)NN1CCCCCC1,-2.5
Cc1ccc(C(=O)OCC(=O)C(C)(C)C)cc1N1C(=O)c2c(C)nc3ccccc3c2C1=O,3.2*
SMILES,Dicer inh
CC(C)(CCO)Nc1ccc(C(F)(F)F)cc1[N+](=O)[O-],2.7
CN(C)CCS(C)(=O)=O,-0.94
Cc1cccn2cc(-c3ccc(NS(=O)(=O)c4ccccc4)cc3)nc12,1.5
CC(Sc1nnc2sc3ccccc3n12)C(=O)O (stereo not given),0.44
CCN1C(=O)C2(/C(=C(/O)c3ccc4c(c3)CC(C)O4)C(=O)C(=O)N2CCN(C)C)c2ccccc21 (stereo not given),-1.6
O=C(Nc1cccc2cccnc12)c1cccs1,-1.1
CC1CN(c2ncnc3sc4c(c23)CCCC4)CC(C)O1 (stereo not given),0.64
CCCCOC(=O)c1c(N)n(-c2ccc(OC)cc2)c2nc3ccccc3nc12,1.6
Cc1ccc(S(=O)(=O)N(C(=O)C(C)C)c2ccc3oc(=O)sc3c2)cc1,1.7
CCOC(=O)c1c(C)n(-c2ccccc2)c2ccc(OC(=O)c3cccnc3SCC)cc12,-0.1
O=C(C1CC1)N1CCc2ccccc21,3.3*
COc1nc2ccccc2nc1CCC(=O)O,3.8*
O=C(N=S1CCN(c2ncc(C(F)(F)F)cc2Cl)CC1)c1ccccc1,-0.31
Cn1c(=O)c2c(nc(Cl)n2Cc2ccccc2Cl)n(C)c1=O,2.3
O=S(=O)(CCN(Cc1cccs1)S(=O)(=O)c1ccc(Cl)cc1)c1ccc(Cl)cc1,1.7
COc1ccc(C2C(C#N)=C3N=C(N)c4ccccc4N3C3=C2C(=O)CCC3)c(OC)c1 (stereo not given),-0.62
COc1cccc(C2Oc3ccccc3C3CC(c4cccs4)=NN32)c1OC (stereo not given),20*
CCOC(=O)C1=NN(c2ccc(C)cc2)C2(C)c3cc(OC)c(OC)cc3CCN12 (stereo not given),-1.5
Cn1c(-c2ccccc2)cn2cc(-c3ccccc3)nc12,8.7

# High-throughput results deposited in PubChem by Center for Chemical Genomics, University of Michigan.
